Values without a mark were called inactive. Calls of active or inactive are those of the source.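 Rule for the calls: active = inhibition above about 23% in any of six single-dose repeats (limit read from the data); inactive = the rest.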
These compounds were tested against Intestinal-type alkaline phosphatase (Homo sapiens) (UniProt P09923) (assay: suppression of intestinal alkaline phosphatase activity – biochemical, luminescence, single concentration, uHTS hits, confirmation (AID 434927;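 note: plate controls were DMSO wells with enzyme for no effect and wells lacking enzyme for full effect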)). Details: purified human IAP, CDP-Star luminescence, 30 min; at 8.3 µM; active compounds read high.
Intestinal-type alkaline phosphatase (Homo sapiens), sequence (P09923 whole entry, looked up): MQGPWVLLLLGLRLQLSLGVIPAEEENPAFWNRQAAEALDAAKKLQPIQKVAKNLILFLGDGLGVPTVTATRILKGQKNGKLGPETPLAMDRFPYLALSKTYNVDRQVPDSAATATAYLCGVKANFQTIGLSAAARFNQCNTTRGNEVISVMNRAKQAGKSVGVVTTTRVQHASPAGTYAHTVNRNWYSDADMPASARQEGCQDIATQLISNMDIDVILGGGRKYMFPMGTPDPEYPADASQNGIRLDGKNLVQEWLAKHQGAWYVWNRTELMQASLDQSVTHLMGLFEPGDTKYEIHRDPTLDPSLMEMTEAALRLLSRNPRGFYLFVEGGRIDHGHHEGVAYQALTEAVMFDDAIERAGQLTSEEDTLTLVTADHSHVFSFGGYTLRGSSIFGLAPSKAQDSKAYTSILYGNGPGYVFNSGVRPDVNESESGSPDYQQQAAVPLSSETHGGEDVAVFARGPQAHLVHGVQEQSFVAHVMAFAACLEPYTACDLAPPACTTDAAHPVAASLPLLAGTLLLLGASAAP

Row | Compound | inhibition
1 | O=C(NC(=S)NNC(=O)c1ccccc1O)c1ccc(F)cc1 | 62.4% (active)
2 | CC1=NN(c2nc3ccccc3[nH]2)C(=O)/C1=C/N(C)C | -57%
3 | Cc1cc2cc3c(cc2nc1SCC(=O)Nc1nc(C)c(C)s1)OCO3 | 43.9% (active)
4 | C/C(=N/Nc1ccccc1[N+](=O)[O-])c1ccc([N+](=O)[O-])cc1 | -233%
5 | COc1ccc(NC(=S)NNC(=O)c2nnn(-c3ccccc3)c2C)cc1 | 24% (active)
6 | N#Cc1cc(Oc2ccccc2)c(-n2nnc3ccccc32)cc1C#N | 40.7% (active)
7 | CC(NC(=S)NC1CCC(C(C)(C)C)CC1)c1ccccc1 (centres undefined) | -111%
8 | O=C(COc1ccc(Br)cc1)NCCCn1ccnc1 | 50.5% (active)
9 | O=c1c2c(-c3cccs3)csc2ncn1-c1ccc(Br)cc1 | -112%
10 | CCC(OC(=O)C1=Cc2ccccc2OC1)C(=O)NC1CCCC1 (centres undefined) | -52.5%
11 | COc1ccc(CCN2C(=O)c3ccncc3C2=O)cc1OC | 67.1% (active)
12 | Cc1cc(OCC(=O)Nc2ncn[nH]2)ccc1Cl | -87%
13 | O=C1C2C3C=CC(C3)C2C(=O)N1c1n[nH]c(-c2cccnc2)n1 (centres undefined) | -82.5%
14 | COc1ccccc1CCNC(=O)C1CCN(c2nnc(C)c3c(C)n(-c4ccc(C)cc4)nc23)CC1 | 30.8% (active)
15 | CC(/C=N/NC(=O)CCn1nnc2ccccc21)=C\c1ccccc1 | -88.8%
16 | COc1cc(CN2CCC(n3nccc3NC(=O)CCCc3ccccc3)CC2)ccc1F | 40.7% (active)
17 | O=C(Nc1cccc(-c2cccc(F)c2)c1)C1CCN(C2CCC2)CC1 | 67.6% (active)

Row | Compound | inhibition
18 | Cc1nc(S/C(=C/c2ccc(-c3ccc(Cl)cc3)o2)C(=O)O)n[nH]1 | -88.7%
19 | COc1cc(NC(=O)NCC2CCN(Cc3ccccc3Cl)CC2)cc(OC)c1OC | -142%
20 | CCN(CC)c1ccc(N=Nc2nn(C)c(C)c2[N+](=O)[O-])cc1 | 34.7% (active)
21 | CC(C)CCNc1ncnc2c1nnn2Cc1ccccc1Cl | 40.2% (active)
22 | COc1ccc(C2=NN(C3=NN=C(N)Cc4ncnn43)C(O)(C(F)(F)F)C2)cc1 (centres undefined) | 42% (active)
23 | c1ccc(CSCCc2ccncc2)cc1 | -33.2%
24 | CC1Cn2c(nnc2C23CC4CC(CC(C4)C2)C3)S1 (centres undefined) | 95.1% (active)
25 | Cc1cc(C)cc(OCC(=O)NNC(=O)c2cc(C)[nH]n2)c1 | -94.6%
26 | O=c1c(O[C@@H]2O[C@H](CO)[C@@H](O)[C@H](O)[C@H]2O)c(-c2ccc(O)c(O)c2)oc2cc(O)cc(O)c12 | 48% (active)
27 | Cc1ccc2c(c1)nnc1nnc(SCC(=O)O)n12 | 33.9% (active)
28 | CCn1c(C)nc2cc(C(=O)N/N=C/c3cccc(O)c3O)ccc21 | -42.9%
29 | O=C(/C=C/c1ccccc1O)c1ccco1 | -104%
30 | O=C(NNC(=S)NC(=O)c1ccccc1[N+](=O)[O-])c1ccccc1O | 27.4% (active)
31 | CC[n+]1c(/C=C/c2c[nH]c3ccccc23)ccc2cc(C)ccc21 | -85.7%
32 | Cc1ccc(O)c(N/C=C/C(=O)c2ccc(F)cc2)c1 | -120%
33 | CCC(NC(=S)NC1CCCCC1)c1ccc(C(C)C)cc1 (centres undefined) | -24.1%
34 | CCN(CC)c1ccc(/C=N/NC(=O)c2nnn(-c3nonc3N)c2C(C)C)c(O)c1 | 32.4% (active)

From PubChem BioAssay AID434927 (Sanford-Burnham Center for Chemical Genomics, 2010)
